Test results reported in paper PMC7862700, “An all-to-all approach to the identification of sequence-specific readers for epigenetic DNA modifications on cytosine”.

Assays:
Assay in all cases: DAPPL (digital affinity profiling via proximity ligation, sequencing); 10 mM Tris-HCl pH 7.5, 50 mM NaCl, 1 mM DTT, 4% glycerol, room temperature, 30 min; GST-TFs on glutathione beads, 16-mer random dsDNA library, 0.1% formaldehyde crosslink after washing; high values mean tight binding
[1] = target: T1, FEV (Homo sapiens, UniProt Q99581 1-238); conditions: protein: recombinant; tags: N-terminal GST; dsDNA, one strand shown
T1 sequence: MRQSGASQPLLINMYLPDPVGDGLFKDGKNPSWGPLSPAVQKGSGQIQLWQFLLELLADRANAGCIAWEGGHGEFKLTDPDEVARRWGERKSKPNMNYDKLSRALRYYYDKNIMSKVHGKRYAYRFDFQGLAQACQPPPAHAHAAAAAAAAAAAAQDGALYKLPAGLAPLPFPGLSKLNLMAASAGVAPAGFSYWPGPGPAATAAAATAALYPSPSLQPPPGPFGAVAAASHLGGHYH
How it was run: (§1)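 A tag-only sample was pooled with DNA-barcoded human transcription factors that had been expressed in yeast as GST fusions and captured on glutathione beads. The pools were incubated for 30 min at room temperature with 200 nmole of a random double-stranded 16-mer DNA library in Tris/NaCl/DTT/glycerol buffer, then washed, crosslinked with 0.1% formaldehyde, proximity-ligated (BsaI/T4 ligase, 1 h, 37 °C), PCR-amplified and sequenced on an Illumina NextSeq500. Binding signal is each hexamer's read frequency for a factor divided by its frequency for the tag-only sample.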

[2] = target: ETV5 (Homo sapiens, UniProt P41161 1-510); conditions: protein: recombinant; tags: N-terminal GST; dsDNA, one strand shown
How it was run: as §1

[3] = target: HSF1 (Homo sapiens, UniProt Q00613 1-529); conditions: protein: recombinant; tags: N-terminal GST; chain copies: 3; dsDNA, one strand shown
How it was run: as §1

[4] = target: T2, SPIC (Homo sapiens, UniProt Q8N5J4 1-248); conditions: protein: recombinant; tags: N-terminal GST; dsDNA, one strand shown
T2 sequence: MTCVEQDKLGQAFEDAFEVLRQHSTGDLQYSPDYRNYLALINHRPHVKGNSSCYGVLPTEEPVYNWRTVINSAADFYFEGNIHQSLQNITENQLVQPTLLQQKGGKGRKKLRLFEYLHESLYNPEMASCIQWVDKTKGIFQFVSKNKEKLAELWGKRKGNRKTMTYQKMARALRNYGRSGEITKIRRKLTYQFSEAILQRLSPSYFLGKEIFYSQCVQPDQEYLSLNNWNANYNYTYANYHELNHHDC
How it was run: as §1

[5] = target: ELF4 (Homo sapiens, UniProt Q99607 1-663); conditions: protein: recombinant; tags: N-terminal GST; dsDNA, one strand shown
How it was run: as §1

[6] = target: T3, ELK4 (Homo sapiens, UniProt P28324-2 1-405); conditions: protein: recombinant; tags: N-terminal GST; dsDNA, one strand shown
T3 sequence: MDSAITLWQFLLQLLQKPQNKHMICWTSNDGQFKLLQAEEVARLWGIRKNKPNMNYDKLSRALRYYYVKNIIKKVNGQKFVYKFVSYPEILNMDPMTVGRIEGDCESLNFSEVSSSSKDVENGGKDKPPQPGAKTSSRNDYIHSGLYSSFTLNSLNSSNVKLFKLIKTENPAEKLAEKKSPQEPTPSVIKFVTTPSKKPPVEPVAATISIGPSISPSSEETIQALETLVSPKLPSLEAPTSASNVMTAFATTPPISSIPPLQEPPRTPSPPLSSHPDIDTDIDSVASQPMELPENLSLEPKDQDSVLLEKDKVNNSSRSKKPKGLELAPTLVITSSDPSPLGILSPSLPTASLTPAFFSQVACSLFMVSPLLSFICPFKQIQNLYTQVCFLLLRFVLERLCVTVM
How it was run: as §1

[7] = target: T4, ETV2 (Homo sapiens, UniProt O00321 1-342); conditions: protein: recombinant; tags: N-terminal GST; dsDNA, one strand shown
T4 sequence: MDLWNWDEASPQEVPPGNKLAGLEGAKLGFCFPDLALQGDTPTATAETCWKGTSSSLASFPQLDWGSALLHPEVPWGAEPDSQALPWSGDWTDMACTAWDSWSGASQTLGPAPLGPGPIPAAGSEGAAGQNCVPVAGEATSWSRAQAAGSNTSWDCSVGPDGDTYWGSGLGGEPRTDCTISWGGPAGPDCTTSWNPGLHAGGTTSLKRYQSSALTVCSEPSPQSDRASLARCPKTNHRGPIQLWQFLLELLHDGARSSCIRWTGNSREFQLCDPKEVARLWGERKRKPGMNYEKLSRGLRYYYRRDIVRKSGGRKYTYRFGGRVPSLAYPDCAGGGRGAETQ
How it was run: as §1

[8] = target: T5, ELF3 (Homo sapiens, UniProt P78545 1-371); conditions: protein: recombinant; tags: N-terminal GST; dsDNA, one strand shown
T5 sequence: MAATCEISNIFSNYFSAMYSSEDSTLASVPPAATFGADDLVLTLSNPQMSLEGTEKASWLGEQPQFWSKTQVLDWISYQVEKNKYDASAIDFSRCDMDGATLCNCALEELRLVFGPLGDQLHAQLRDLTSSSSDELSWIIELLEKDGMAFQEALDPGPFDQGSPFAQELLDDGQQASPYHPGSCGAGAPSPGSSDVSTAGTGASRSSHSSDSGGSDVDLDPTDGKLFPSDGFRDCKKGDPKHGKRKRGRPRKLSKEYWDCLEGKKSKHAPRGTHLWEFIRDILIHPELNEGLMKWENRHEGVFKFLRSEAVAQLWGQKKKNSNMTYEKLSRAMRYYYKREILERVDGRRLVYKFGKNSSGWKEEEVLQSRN
How it was run: as §1

[9] = target: CRX (Homo sapiens, UniProt O43186 1-299); conditions: protein: recombinant; tags: N-terminal GST; dsDNA, one strand shown
How it was run: as §1

[10] = target: ETV1 (Homo sapiens, UniProt P50549 1-477); conditions: protein: recombinant; tags: N-terminal GST; dsDNA, one strand shown
How it was run: as §1

[11] = target: T6, ERF (Homo sapiens, UniProt P50548 1-548); conditions: protein: recombinant; tags: N-terminal GST; dsDNA, one strand shown
T6 sequence: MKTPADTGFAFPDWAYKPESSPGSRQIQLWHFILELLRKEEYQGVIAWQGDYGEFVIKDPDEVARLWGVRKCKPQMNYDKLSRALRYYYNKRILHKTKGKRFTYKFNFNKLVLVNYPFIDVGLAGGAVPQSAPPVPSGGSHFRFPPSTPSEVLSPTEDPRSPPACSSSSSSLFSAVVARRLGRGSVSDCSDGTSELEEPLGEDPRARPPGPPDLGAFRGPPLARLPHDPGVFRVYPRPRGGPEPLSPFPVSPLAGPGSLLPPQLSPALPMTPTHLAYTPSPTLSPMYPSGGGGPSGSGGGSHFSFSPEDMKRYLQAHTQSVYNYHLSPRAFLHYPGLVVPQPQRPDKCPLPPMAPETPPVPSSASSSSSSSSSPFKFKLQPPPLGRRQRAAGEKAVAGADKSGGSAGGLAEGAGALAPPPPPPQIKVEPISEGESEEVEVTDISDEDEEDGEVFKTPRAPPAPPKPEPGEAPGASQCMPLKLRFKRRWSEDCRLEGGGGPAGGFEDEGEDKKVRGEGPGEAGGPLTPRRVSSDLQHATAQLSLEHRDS
How it was run: as §1

[12] = target: T7, ETV3L (Homo sapiens, UniProt Q6ZN32 1-361); conditions: protein: recombinant; tags: N-terminal GST; dsDNA, one strand shown
T7 sequence: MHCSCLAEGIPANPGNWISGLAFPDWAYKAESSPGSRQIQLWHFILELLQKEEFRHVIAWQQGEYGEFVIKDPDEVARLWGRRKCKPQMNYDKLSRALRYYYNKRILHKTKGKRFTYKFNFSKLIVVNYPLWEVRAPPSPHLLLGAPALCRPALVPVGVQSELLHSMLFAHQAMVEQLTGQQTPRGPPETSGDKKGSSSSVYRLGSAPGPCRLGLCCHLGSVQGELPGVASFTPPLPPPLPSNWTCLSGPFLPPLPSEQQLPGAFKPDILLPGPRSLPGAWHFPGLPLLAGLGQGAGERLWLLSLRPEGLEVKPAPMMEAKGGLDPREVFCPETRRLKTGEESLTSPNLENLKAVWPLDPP
How it was run: as §1

[13] = target: T8, ETS2 (Homo sapiens, UniProt P15036 1-469); conditions: protein: recombinant; tags: N-terminal GST; dsDNA, one strand shown
T8 sequence: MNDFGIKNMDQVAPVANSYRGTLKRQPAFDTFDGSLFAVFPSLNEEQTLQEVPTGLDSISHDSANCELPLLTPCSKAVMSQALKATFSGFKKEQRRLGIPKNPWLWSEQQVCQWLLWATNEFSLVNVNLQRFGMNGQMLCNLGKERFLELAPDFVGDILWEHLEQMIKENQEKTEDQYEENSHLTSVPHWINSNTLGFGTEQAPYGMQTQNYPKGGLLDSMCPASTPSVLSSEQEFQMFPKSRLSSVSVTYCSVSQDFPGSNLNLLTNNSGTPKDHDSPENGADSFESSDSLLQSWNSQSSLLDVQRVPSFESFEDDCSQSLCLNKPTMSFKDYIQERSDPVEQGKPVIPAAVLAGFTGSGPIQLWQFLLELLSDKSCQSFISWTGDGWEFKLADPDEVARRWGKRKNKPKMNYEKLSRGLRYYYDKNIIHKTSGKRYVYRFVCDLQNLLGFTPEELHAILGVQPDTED
How it was run: as §1

[14] = target: T9, SPDEF (Homo sapiens, UniProt O95238 1-335); conditions: protein: recombinant; tags: N-terminal GST; dsDNA, one strand shown
T9 sequence: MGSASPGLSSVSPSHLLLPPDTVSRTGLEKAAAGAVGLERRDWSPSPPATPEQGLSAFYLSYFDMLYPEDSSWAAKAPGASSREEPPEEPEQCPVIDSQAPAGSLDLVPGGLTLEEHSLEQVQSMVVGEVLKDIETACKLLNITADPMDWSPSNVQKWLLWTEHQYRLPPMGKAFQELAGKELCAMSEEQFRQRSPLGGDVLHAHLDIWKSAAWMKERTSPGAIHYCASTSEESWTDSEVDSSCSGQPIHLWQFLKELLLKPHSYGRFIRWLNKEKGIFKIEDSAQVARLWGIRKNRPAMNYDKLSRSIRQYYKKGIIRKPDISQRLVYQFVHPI
How it was run: as §1

[15] = target: T10, ETV7 (Homo sapiens, UniProt Q9Y603 1-341); conditions: protein: recombinant; tags: N-terminal GST; dsDNA, one strand shown
T10 sequence: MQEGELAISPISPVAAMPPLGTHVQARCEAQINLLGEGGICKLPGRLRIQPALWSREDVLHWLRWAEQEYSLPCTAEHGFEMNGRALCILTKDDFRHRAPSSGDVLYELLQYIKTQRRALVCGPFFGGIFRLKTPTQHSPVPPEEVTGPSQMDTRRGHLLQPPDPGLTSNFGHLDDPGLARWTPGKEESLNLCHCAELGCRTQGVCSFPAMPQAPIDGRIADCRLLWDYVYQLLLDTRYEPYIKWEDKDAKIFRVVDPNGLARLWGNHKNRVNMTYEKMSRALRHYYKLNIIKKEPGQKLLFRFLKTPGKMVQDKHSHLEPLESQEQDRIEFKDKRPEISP
How it was run: as §1

[16] = target: T11, ELF5 (Homo sapiens, UniProt Q9UKW6-2 1-255); conditions: protein: recombinant; tags: N-terminal GST; dsDNA, one strand shown
T11 sequence: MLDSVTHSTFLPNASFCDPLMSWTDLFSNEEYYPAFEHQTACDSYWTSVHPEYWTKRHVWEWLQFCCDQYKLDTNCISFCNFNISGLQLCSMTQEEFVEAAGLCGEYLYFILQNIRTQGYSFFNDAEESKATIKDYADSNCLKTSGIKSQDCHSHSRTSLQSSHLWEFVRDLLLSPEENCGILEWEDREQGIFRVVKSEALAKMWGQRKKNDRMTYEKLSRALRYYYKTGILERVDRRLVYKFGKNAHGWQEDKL
How it was run: as §1

[17] = target: T12, ETV3 (Homo sapiens, UniProt P41162-2 1-143); conditions: protein: recombinant; tags: N-terminal GST; dsDNA, one strand shown
T12 sequence: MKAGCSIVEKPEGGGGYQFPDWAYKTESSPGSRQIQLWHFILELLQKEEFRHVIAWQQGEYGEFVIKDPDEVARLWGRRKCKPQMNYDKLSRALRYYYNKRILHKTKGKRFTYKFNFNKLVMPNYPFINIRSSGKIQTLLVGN
How it was run: as §1

[18] = target: ETV6 (Homo sapiens, UniProt P41212 1-452); conditions: protein: recombinant; tags: N-terminal GST; dsDNA, one strand shown
How it was run: as §1

Sequence of CRX (O43186 whole entry): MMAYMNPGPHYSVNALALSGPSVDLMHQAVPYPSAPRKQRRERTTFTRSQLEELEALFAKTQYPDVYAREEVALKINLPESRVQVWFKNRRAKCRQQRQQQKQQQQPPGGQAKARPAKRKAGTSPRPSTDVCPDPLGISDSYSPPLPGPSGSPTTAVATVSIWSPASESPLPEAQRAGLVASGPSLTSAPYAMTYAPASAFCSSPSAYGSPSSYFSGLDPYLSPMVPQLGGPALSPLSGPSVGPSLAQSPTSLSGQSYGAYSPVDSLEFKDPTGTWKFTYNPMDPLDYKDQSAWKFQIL
Sequence of ETV1 (P50549 whole entry): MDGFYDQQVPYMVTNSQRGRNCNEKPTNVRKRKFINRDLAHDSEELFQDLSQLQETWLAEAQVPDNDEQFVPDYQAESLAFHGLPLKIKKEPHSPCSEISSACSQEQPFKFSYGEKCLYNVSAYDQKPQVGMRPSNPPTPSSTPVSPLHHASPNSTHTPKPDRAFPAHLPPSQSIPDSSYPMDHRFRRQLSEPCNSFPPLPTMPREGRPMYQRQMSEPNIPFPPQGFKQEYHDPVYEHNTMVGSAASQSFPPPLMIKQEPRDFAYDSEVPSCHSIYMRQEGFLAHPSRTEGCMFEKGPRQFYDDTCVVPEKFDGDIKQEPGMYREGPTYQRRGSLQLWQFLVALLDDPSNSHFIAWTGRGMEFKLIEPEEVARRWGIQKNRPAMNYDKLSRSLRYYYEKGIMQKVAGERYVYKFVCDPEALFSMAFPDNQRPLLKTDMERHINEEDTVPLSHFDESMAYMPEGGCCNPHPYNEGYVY
Sequence of HSF1 (Q00613 whole entry): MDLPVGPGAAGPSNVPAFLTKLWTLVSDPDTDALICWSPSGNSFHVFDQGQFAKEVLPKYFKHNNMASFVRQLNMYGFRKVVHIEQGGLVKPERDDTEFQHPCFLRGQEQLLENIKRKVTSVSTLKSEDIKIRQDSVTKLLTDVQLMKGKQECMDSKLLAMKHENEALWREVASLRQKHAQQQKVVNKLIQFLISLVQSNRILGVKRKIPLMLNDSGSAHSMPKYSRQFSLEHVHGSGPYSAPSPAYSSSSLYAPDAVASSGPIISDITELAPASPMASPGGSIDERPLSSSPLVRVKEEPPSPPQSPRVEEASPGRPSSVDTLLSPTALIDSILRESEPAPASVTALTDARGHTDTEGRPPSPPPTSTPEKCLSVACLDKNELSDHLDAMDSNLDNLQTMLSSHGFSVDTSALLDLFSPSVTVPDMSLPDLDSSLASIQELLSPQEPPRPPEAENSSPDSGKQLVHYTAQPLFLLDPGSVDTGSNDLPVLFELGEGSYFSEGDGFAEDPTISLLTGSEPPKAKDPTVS
Sequence of ETV5 (P41161 whole entry): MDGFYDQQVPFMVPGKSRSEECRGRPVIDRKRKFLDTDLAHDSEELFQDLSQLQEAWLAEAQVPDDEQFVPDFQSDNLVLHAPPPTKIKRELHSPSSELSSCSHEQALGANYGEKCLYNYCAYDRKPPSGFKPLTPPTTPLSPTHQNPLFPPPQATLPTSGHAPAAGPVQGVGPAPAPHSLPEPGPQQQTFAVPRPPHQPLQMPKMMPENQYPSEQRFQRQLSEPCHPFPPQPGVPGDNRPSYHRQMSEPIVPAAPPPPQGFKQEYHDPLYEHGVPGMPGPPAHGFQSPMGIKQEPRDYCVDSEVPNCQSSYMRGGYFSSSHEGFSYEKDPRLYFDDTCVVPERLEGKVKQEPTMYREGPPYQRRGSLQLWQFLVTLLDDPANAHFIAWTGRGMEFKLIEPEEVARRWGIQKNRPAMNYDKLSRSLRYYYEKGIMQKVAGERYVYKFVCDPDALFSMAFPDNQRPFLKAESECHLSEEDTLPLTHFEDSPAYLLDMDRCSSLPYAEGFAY
Sequence of ELF4 (Q99607 whole entry): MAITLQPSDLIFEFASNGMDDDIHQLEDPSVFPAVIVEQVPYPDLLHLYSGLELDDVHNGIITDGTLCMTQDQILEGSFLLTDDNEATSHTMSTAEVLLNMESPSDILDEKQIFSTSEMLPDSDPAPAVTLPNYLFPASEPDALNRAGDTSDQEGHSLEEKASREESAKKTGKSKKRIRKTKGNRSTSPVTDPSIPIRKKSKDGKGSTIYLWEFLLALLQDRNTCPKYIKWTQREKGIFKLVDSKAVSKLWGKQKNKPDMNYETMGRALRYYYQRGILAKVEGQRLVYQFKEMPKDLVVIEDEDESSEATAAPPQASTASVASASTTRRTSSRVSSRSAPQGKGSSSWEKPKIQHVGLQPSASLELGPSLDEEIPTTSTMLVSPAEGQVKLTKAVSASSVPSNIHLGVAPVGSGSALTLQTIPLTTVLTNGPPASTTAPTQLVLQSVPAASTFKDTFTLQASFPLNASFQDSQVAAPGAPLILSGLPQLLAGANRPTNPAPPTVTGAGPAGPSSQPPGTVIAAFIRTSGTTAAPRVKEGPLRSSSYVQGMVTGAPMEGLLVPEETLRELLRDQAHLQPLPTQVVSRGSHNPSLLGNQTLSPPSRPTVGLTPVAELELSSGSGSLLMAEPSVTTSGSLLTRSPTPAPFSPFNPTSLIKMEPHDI
Sequence of ETV6 (P41212 whole entry): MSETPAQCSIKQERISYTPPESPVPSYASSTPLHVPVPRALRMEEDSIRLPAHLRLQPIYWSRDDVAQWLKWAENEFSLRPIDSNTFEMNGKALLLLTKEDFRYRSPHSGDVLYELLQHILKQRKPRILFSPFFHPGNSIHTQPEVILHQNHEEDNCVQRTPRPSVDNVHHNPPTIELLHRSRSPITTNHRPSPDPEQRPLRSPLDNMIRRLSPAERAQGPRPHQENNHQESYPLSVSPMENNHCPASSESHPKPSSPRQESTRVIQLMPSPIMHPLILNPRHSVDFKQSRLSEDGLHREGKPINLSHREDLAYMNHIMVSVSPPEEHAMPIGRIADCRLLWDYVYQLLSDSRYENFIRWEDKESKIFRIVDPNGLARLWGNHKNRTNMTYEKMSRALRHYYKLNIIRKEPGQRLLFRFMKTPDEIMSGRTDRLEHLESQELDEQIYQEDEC

CGAGCA
binding signal [1]: 1.16 fold enrichment (6-mer frequency, TF over GST control)
binding signal [2]: 1.1 fold enrichment (6-mer frequency, TF over GST control)
binding signal [3]: 1.38 fold enrichment (6-mer frequency, TF over GST control)
binding signal [4]: 1.1 fold enrichment (6-mer frequency, TF over GST control)
binding signal [5]: 1.13 fold enrichment (6-mer frequency, TF over GST control)
binding signal [6]: 1.17 fold enrichment (6-mer frequency, TF over GST control)
binding signal [7]: 1.34 fold enrichment (6-mer frequency, TF over GST control)
binding signal [8]: 1.29 fold enrichment (6-mer frequency, TF over GST control)
binding signal [9]: 1.04 fold enrichment (6-mer frequency, TF over GST control)
binding signal [10]: 1.11 fold enrichment (6-mer frequency, TF over GST control)
binding signal [11]: 1.17 fold enrichment (6-mer frequency, TF over GST control)
binding signal [12]: 1.13 fold enrichment (6-mer frequency, TF over GST control)
binding signal [13]: 1.06 fold enrichment (6-mer frequency, TF over GST control)
binding signal [14]: 1.18 fold enrichment (6-mer frequency, TF over GST control)
binding signal [15]: 1.06 fold enrichment (6-mer frequency, TF over GST control)
binding signal [16]: 1.03 fold enrichment (6-mer frequency, TF over GST control)
binding signal [17]: 1.04 fold enrichment (6-mer frequency, TF over GST control)
binding signal [18]: 1.06 fold enrichment (6-mer frequency, TF over GST control)
